Experimental data as given in PubChem BioAssay (NCI).
Compounds without any hit were thinned out: in the full panel of roughly 79,000, 15% have a hit. Values without a mark were called inactive. Calls of active or inactive are those of the source. No stated cut-off is given here; in the data, active means growth inhibition above about 70%; inactive means the rest.

Assay: NCI Yeast Anticancer Drug Screen. Data for the sgs1 mgt1 strain (AID 161);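 further: 0% = growth of cultures given vehicle only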
Conditions: S. cerevisiae sgs1 mgt1 strain, at 50.0 µM, stronger effect = higher value
Method in brief: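 This yeast growth screen uses a strain with defined DNA-repair lesions; compound-treated growth is compared with vehicle-treated growth.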

| Structure (SMILES) | growth inhibition |
| --- | --- |
| CCN(CC)/C(=C\Cl)Nc1ccccn1 | -0.7% |
| CCCCCCCC(=O)[O-].N.N.N.N.N.[Co+3].[O-][Cl+3]([O-])([O-])[O-] | -46.8% |
| CCOP(=O)(CCP(=O)(OCC)OCC)OCC.C[CH2][Sn]([Cl])([Cl])[CH2]C | 45.5% |
| CC(=O)C1=C(O)C2C3c4c[nH]c5cccc(c45)CC3C(C)(C)N2C1=O (stereo unspecified) | 23.9% |
| O=[N+]([O-])/C=C\c1c[nH]c2ccc(OCc3ccccc3)cc12 | 53.4% |
| Nc1cccc(SC2CC(=O)N(c3ccc(Cl)cc3C(=O)c3ccccc3)C2=O)c1 (stereo unspecified) | 34.2% |
| CC(=O)Nc1cccc([As+](C)(C)C)c1 | -2.8% |
| CN(C)C(=O)N(CCCl)N=O | 1.45% |
| CC(C)OP(=O)(NC(=S)c1ccccc1)OC(C)C | 36.4% |
| CC(/C=C/C1OC(=O)C=CC1C)=C\C(C)C/C=C/C(C)=C/C(CO)C(=O)C(C)C(O)C(C)C/C(C)=C/C(=O)O (stereo unspecified) | 81.9% (active) |
| C=C1OC(OC)CC(N=[N+]=[N-])C1O (stereo unspecified) | -6.4% |
| Cc1ccc(Oc2ccc3c(c2)CN(C)CC3)cc1 | 96.8% (active) |
| CCCC[S][Sn-]([CH2]CCC)([CH2]CCC)[CH2]CCC | 99.2% (active) |
| CC(Cl)CN(CC(C)Cl)C(=O)Oc1ccc(CC(N)C(=O)O)cc1 (stereo unspecified) | 25.4% |
| COC(=O)C1C(O)CC2CCC1[N+]2(C)C (stereo unspecified) | 12.4% |
| CN(C)CCN1C(=O)CN=C(c2ccccc2Cl)c2cc(Cl)ccc21 | 27% |
